The supplement of paper PMC11732987, “Enantioselective OTUD7B fragment discovery through chemoproteomics screening and high-throughput optimisation” (Communications Chemistry, 2025)

Key:
Test in all cases: log2 ratio of Biotin-Ahx-Ub-VS probe labelling (fragment/DMSO); higher = less target engagement (more negative = stronger competition), active = hit call of the paper (q ≤ 0.05, log2 ratio ≤ -1)
Conditions in all cases: compound concentration: 200 uM; treatment time: 3 h
USP34 = USP34 (UniProt Q70CQ2)
Sequence of USP34 (Q70CQ2 whole entry, the tested form may be a part): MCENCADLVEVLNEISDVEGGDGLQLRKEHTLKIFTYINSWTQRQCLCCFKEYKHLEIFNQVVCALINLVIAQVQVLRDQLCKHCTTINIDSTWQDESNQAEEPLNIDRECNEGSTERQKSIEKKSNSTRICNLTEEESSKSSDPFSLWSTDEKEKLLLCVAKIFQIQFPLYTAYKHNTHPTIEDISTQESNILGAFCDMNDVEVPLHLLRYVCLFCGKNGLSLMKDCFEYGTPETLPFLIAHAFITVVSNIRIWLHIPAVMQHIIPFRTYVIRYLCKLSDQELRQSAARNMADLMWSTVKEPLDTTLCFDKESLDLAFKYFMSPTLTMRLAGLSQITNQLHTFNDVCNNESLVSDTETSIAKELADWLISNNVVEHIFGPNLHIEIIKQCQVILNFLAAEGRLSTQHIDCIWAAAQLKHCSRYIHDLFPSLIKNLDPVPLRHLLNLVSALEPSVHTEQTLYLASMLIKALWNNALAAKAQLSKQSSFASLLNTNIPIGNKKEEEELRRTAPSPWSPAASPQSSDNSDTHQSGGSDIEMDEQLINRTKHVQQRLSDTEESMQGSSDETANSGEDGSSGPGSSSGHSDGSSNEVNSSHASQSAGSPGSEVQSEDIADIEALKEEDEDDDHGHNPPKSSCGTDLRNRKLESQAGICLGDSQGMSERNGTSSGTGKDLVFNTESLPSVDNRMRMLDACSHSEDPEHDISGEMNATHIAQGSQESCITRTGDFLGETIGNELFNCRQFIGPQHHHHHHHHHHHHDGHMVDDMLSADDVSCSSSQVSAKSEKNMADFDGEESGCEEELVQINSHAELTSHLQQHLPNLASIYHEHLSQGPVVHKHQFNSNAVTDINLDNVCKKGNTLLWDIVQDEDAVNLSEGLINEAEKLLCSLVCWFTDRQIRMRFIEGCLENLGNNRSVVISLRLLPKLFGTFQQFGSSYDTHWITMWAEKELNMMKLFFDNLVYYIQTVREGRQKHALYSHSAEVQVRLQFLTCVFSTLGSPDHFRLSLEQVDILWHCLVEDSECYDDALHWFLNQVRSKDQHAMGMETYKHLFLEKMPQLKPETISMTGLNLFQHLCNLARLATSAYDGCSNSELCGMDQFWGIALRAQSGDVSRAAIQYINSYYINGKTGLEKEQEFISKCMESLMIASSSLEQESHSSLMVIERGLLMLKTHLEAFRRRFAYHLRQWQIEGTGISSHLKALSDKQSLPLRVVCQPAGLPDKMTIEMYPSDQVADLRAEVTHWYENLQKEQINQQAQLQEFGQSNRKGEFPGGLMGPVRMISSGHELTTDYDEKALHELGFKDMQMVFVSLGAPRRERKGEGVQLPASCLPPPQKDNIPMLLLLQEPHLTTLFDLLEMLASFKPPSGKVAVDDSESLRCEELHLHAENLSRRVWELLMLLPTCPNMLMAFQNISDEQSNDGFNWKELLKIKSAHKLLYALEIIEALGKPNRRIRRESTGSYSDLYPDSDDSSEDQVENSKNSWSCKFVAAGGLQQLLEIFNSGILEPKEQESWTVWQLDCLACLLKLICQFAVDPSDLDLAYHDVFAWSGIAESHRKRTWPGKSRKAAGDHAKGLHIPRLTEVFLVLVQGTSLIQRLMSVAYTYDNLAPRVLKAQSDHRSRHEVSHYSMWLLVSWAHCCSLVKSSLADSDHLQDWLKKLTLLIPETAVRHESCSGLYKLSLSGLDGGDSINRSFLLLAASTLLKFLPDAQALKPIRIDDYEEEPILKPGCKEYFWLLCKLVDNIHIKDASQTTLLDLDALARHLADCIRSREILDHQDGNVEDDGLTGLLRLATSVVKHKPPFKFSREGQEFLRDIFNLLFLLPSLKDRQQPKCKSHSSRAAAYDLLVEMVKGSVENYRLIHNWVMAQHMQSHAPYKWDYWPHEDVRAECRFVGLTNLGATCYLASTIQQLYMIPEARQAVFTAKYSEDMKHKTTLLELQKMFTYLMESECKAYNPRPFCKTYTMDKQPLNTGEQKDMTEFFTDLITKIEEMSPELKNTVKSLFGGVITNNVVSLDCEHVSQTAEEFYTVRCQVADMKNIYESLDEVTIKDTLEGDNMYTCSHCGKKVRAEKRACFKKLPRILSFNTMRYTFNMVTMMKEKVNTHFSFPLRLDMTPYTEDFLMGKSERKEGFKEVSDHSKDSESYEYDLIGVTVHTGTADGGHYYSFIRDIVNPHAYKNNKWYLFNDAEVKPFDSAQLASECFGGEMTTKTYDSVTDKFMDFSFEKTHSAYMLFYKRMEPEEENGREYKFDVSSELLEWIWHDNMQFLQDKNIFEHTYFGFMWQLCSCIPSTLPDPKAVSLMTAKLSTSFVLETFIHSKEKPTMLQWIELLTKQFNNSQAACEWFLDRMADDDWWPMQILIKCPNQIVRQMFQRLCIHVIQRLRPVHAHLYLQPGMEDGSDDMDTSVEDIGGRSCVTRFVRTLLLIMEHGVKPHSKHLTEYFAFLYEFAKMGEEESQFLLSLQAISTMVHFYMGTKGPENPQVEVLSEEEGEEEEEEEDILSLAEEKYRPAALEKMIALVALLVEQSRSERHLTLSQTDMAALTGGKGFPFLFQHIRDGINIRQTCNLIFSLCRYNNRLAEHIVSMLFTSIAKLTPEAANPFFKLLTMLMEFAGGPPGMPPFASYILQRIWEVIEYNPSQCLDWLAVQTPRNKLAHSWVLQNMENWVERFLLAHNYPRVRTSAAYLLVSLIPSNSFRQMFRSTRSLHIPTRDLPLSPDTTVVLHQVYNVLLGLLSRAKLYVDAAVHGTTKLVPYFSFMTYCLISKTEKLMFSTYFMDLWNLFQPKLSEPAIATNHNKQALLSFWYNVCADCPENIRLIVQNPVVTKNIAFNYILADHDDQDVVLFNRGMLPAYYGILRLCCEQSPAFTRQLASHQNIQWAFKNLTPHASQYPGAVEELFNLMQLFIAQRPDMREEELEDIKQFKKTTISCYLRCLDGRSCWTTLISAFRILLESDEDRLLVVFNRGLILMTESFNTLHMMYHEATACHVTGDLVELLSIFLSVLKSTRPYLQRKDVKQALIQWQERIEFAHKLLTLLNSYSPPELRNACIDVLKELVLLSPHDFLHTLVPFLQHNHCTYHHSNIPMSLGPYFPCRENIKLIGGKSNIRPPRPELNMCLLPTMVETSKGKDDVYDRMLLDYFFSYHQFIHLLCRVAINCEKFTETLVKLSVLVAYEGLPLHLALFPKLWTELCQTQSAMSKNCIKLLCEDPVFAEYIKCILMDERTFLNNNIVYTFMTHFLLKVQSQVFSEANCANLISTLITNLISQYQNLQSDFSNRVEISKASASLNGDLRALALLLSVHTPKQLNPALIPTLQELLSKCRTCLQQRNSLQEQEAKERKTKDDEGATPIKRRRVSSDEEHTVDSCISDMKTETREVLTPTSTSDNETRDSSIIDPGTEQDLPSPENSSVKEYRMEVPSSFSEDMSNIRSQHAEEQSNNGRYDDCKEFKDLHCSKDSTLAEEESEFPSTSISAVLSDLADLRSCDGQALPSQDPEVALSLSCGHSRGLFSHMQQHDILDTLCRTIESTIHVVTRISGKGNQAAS
In short: (§1)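 Average log2 ratios of fragment over vehicle were obtained by unpaired t-test from global-median-normalised Spectronaut label-free quantities. Proteins with ≥2 unique peptides were included. HEK293T lysate (495 µg per sample) was treated in triplicate with fragment at 200 µM or vehicle for 3 h, then with Biotin-Ahx-Ub-VS at 0.5 µM final for 1 h, and labelled DUBs were NeutrAvidin-enriched and run by diaPASEF LC-MS/MS.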

USP36 = molecular target: T1, USP36 (UniProt Q9P275)
T1 sequence (whole entry): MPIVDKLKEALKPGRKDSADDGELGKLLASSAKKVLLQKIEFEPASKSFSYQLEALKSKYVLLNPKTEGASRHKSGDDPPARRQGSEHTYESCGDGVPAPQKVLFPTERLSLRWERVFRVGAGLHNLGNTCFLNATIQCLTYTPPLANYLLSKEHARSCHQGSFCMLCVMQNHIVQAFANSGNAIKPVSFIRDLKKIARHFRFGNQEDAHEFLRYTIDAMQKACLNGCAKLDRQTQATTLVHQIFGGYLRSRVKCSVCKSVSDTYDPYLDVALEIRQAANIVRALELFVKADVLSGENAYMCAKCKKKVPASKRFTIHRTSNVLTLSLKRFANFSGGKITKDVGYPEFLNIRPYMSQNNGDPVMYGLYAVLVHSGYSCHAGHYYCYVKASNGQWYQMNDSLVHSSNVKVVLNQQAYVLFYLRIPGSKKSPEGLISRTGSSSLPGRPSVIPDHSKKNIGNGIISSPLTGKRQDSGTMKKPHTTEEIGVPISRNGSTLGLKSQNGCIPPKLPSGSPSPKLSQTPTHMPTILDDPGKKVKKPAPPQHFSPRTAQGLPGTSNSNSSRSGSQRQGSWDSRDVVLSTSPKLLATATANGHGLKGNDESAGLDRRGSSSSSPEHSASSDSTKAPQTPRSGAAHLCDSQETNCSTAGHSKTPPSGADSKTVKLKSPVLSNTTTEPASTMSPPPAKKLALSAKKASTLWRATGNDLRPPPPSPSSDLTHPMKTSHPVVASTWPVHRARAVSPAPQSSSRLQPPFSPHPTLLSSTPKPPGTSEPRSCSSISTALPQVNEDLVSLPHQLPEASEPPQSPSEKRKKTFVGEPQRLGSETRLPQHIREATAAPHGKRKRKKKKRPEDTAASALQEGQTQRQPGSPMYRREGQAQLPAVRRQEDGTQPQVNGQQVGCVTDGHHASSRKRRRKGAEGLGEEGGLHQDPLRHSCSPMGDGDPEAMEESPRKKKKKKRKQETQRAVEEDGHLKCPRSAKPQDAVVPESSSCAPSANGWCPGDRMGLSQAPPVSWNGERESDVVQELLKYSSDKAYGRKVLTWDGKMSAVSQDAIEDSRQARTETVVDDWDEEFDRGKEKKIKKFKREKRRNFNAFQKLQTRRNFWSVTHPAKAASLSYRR
In short: as §1

USP38 = molecular target: T2, USP38 (UniProt Q8NB14)
T2 sequence (whole entry): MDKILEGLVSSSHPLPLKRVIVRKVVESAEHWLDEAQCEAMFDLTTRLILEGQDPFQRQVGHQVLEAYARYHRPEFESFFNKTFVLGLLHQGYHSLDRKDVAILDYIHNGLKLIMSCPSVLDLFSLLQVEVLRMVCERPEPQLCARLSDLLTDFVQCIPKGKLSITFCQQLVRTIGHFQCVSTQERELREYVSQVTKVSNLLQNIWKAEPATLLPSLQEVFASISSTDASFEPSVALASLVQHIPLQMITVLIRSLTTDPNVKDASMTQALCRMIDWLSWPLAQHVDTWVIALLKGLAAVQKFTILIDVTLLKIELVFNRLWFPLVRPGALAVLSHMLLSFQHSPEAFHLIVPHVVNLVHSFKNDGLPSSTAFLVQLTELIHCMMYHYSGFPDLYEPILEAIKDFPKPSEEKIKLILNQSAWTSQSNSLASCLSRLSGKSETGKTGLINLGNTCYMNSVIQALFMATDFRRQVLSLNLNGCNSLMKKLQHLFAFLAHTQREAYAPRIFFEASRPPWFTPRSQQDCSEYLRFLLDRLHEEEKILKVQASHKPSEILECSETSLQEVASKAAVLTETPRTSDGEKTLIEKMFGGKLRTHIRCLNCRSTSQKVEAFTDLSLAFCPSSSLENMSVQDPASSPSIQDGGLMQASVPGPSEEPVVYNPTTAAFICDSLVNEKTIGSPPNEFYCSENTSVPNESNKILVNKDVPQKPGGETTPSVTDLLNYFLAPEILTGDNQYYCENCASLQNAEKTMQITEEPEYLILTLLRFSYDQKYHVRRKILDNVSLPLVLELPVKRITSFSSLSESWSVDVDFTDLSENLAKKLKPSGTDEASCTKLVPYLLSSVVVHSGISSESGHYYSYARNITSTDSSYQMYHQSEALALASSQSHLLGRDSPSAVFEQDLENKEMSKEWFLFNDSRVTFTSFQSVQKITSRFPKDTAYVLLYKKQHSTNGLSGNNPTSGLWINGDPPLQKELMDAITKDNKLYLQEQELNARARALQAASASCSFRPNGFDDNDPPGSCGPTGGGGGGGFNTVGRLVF
In short: as §1

USP39 = molecular target: T3, USP39 (UniProt Q53GS9)
T3 sequence (whole entry): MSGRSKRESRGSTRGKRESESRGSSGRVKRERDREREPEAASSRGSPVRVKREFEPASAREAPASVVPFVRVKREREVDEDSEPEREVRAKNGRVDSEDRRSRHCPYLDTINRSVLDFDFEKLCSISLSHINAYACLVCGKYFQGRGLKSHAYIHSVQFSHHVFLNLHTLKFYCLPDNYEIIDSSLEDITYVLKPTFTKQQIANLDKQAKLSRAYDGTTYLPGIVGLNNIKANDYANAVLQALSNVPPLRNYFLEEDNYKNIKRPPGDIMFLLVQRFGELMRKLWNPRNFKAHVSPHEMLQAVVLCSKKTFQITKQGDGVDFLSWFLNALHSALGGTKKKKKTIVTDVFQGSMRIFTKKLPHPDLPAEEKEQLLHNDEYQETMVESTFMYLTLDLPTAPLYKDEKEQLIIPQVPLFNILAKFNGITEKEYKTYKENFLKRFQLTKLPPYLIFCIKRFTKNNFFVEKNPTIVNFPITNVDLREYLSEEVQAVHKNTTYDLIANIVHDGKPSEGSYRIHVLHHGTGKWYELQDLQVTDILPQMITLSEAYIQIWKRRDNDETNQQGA
In short: as §1

USP4 = molecular target: T4, USP4 (UniProt Q13107)
T4 sequence (whole entry): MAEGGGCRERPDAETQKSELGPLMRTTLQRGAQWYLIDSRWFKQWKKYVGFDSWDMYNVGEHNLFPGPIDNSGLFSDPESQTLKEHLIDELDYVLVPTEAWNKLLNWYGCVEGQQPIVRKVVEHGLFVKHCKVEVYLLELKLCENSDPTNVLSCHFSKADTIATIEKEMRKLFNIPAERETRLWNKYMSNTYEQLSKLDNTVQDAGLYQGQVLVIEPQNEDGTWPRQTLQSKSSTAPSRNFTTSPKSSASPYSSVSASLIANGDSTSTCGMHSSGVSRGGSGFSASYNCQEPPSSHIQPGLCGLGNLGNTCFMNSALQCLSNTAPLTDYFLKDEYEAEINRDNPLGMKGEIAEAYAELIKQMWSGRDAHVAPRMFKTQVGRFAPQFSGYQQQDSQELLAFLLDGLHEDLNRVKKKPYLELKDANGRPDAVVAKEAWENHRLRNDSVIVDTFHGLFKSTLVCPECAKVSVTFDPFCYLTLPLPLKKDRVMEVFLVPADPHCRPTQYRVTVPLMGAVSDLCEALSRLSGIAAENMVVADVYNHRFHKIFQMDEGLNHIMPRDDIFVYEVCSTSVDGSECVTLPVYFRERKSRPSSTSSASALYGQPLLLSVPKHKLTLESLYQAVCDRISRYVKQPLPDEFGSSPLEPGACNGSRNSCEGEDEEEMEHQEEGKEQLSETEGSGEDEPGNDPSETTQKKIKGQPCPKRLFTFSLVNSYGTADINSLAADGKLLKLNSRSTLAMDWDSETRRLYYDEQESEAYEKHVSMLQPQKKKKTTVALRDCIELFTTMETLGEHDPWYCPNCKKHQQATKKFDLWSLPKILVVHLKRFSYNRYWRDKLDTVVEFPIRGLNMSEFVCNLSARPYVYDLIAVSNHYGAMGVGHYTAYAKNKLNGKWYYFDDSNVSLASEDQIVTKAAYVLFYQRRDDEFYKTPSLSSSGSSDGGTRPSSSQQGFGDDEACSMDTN
In short: as §1

Measured: log2 ratio of Biotin-Ahx-Ub-VS probe labelling

NC(=O)C1CCCCN1C(=O)CCl (stereo not given)
inactive: USP34 -0.0479 | USP36 -0.322 | USP38 0.0849 | USP39 0.0987 | USP4 -0.0651
